Assay results as given in PubChem BioAssay AID1822 (The Scripps Research Institute Molecular Screening Center, 2009).
Hit rate of the full screen: of about 290,000 compounds, about 3,500 (1.2%) were called active. The entries come from a sample that favours actives as a whole. Values without a mark were called inactive.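 How the source made its calls: active means inhibition above the campaign mean inhibition over all tested compounds plus 3 SD (cut at about 28% in these data); inactive means the rest.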

What follows are molecules tested on M18 aspartyl aminopeptidase (Plasmodium falciparum 3D7) (assay: PfM18AAP inhibitors, malaria aminopeptidase, primary screen, biochemical, QFRET, recombinant enzyme (AID 1822;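 further: 0% = plate median of test compound wells and 100% = 2 mM ZnCl2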)). Conditions: H-Glu-NHMec fluorogenic cleavage, at 7.35 µM, stronger effect = higher value.

Question: Which inhibition does the source give for COc1cccc(N2C(=O)NC(=O)/C(=C\c3ccc([N+](=O)[O-])s3)C2=O)c1 here?
Answer: Its inhibition is 9.11%.

Question: COc1cccc(N2C(=O)NC(=O)/C(=C\c3cn(C)c4ccccc34)C2=O)c1 was tested. Which inhibition did it give?
Answer: The inhibition was 31.5% (active).

Question: Cc1cccc(NC(=O)N2CC3CC(C2)c2cccc(=O)n2C3)c1 (stereo not given) was tested. Which inhibition did it give?
Answer: Its inhibition is -2.4%.

Question: For CCOc1ccc(-c2cc(C)[n+](CCN(CC)CC)c(-c3ccc(OCC)cc3)c2)cc1, which inhibition is on record?
Answer: The inhibition was -4.54%.

Question: How did the inhibition turn out when Cc1cccc(N2C(=O)NC(=O)/C(=C\c3cnn(-c4ccccc4)c3)C2=O)c1 was run?
Answer: The inhibition was -3.93%.
